# Measurements reported in PubChem BioAssay AID1159580 (chemical genetic matrix, 2015).
# Among all 5,500 compounds or so, about 2,000 (36%) were called active. Not shown: some 18% with an inconclusive outcome. Some of the results follow. A number with no mark means an inactive call. Rule as the data show it: active = normalized growth mostly below about 0.91 (no sharp cut-off); inconclusive = no clear call, values can overlap the other calls; inactive = mostly above about 0.92.
# Experiment: chemical genetic growth profiling, strain panel (AID 1159580);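 also: tested at 20 µM; growth read once vehicle control cultures reached saturation at 30 °C; 1 = growth at the plate median or of vehicle wells; lower values mean less growth of the strain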
# Conditions: S. cerevisiae deletion strains, growth OD
smiles,measurement,setting,value
OC[C@H]1OC([S-])[C@H](O)[C@@H](O)[C@@H]1O.[Au+] (some centres undefined),normalized growth,"locus YAL021C, strain ccr4, hits give low values",1.03
same,normalized growth,"locus YAL026C, strain drs2, hits give low values",1.03
same,normalized growth,"locus YAL030W, strain snc1, hits give low values",1.03
same,normalized growth,"locus YBL061C, strain skt5, hits give low values",1.02
same,normalized growth,"locus YBR009C, strain hhf1, hits give low values",1.02
same,normalized growth,"locus YBR023C, strain chs3, hits give low values",1.01
same,normalized growth,"locus YBR171W, strain sec66, hits give low values",1.01
same,normalized growth,"locus YBR231C, strain swc5, hits give low values",1.02
same,normalized growth,"locus YBR279W, strain paf1, hits give low values",1.01
same,normalized growth,"locus YCL011C, strain gbp2, hits give low values",1
same,normalized growth,"locus YCL016C, strain dcc1, hits give low values",1
same,normalized growth,"locus YCL069W, strain vba3, hits give low values",1.01
same,normalized growth,"locus YCR088W, strain abp1, hits give low values",1.01
same,normalized growth,"locus YDL005C, strain med2, hits give low values",1.02
same,normalized growth,"locus YDL040C, strain nat1, hits give low values",1.01
same,normalized growth,"locus YDR001C, strain nth1, hits give low values",1
same,normalized growth,"locus YDR069C, strain doa4, hits give low values",1.01
same,normalized growth,"locus YDR137W, strain rgp1, hits give low values",1.03
same,normalized growth,"locus YDR159W, strain sac3, hits give low values",1.06
same,normalized growth,"locus YDR195W, strain ref2",1.03
same,normalized growth,"locus YDR297W, strain sur2, hits give low values",1
same,normalized growth,"locus YDR334W, strain swr1, hits give low values",1.01
same,normalized growth,"locus YDR335W, strain msn5, hits give low values",1.02
same,normalized growth,"locus YDR392W, strain spt3, hits give low values",1.03
same,normalized growth,"locus YEL003W, strain gim4, hits give low values",1.01
same,normalized growth,"locus YEL037C, strain rad23, hits give low values",1.01
same,normalized growth,"locus YEL061C, strain CIN8 (second series), hits give low values",1.01
same,normalized growth,"locus YER015W, strain faa2, hits give low values",1.01
same,normalized growth,"locus YER016W, strain bim1, hits give low values",1.02
same,normalized growth,"locus YER111C, strain swi4, hits give low values",1.01
same,normalized growth,"locus YER155C, strain BEM2 (second series), hits give low values",1.05
same,normalized growth,"locus YFR010W, strain ubp6, hits give low values",1.02
same,normalized growth,"locus YGL167C, strain pmr1, hits give low values",1
same,normalized growth,"locus YGL173C, strain kem1, hits give low values",1.02
same,normalized growth,"locus YGL227W, strain vid30, hits give low values",1.01
same,normalized growth,"locus YGL240W, strain doc1, hits give low values",1.03
same,normalized growth,"locus YGL253W, strain hxk2, hits give low values",1.01
same,normalized growth,"locus YHR013C, strain ard1, hits give low values",1.02
same,normalized growth,"locus YHR027C, strain rpn1, hits give low values",0.992
same,normalized growth,"locus YHR030C, strain SLT2, hits give low values",1.05
same,normalized growth,"locus YHR079C, strain IRE1, hits give low values",1.1
same,normalized growth,"locus YHR142W, strain chs7, hits give low values",0.995
same,normalized growth,"locus YJL092W, strain hpr5, hits give low values",1.01
same,normalized growth,"locus YJL095W, strain BCK1 (second series), hits give low values",1.01
same,normalized growth,"locus YJL095W, strain BCK1, hits give low values",1.08
same,normalized growth,"locus YJL115W, strain asf1, hits give low values",1.01
same,normalized growth,"locus YJL129C, strain trk1, hits give low values",1.01
same,normalized growth,"locus YJL154C, strain vps35, hits give low values",1.01
same,normalized growth,"locus YJL164C, strain tpk1, hits give low values",1.01
same,normalized growth,"locus YJL166W, strain qcr8, hits give low values",1.02
same,normalized growth,"locus YJL187C, strain SWE1, hits give low values",1.02
same,normalized growth,"locus YJR066W, strain TOR1, hits give low values",0.998
same,normalized growth,"locus YKL160W, strain elf1, hits give low values",1
same,normalized growth,"locus YKR026C, strain gcn3, hits give low values",1.01
same,normalized growth,"locus YKR091W, strain srl3, hits give low values",1.01
same,normalized growth,"locus YLL001W, strain dnm1, hits give low values",1.01
same,normalized growth,"locus YLL026W, hits give low values",1.01
same,normalized growth,"locus YLL041C, strain sdh2, hits give low values",0.999
same,normalized growth,"locus YLR027C, strain aat2, hits give low values",1.02
same,normalized growth,"locus YLR113W, strain HOG1, hits give low values",1.17 [resistant] (active)
same,normalized growth,"locus YLR221C, strain rsa3, hits give low values",1.01
same,normalized growth,"locus YLR258W, strain gsy2, hits give low values",1.01
same,normalized growth,"locus YLR262C, strain YPT6 (second series), hits give low values",1
same,normalized growth,"locus YLR320W, strain mms22, hits give low values",1.02
same,normalized growth,"locus YLR342W, strain FKS1, hits give low values",1.01
same,normalized growth,"locus YLR357W, strain rsc2, hits give low values",1.01
same,normalized growth,"locus YLR370C, strain arc18, hits give low values",1.01
same,normalized growth,"locus YLR384C, strain iki3, hits give low values",0.987
same,normalized growth,"locus YML120C, strain ndi1, hits give low values",1.02
same,normalized growth,"locus YMR058W, strain fet3, hits give low values",1.01
same,normalized growth,"locus YMR125W, strain sto1, hits give low values",1.02
same,normalized growth,"locus YMR129W, hits give low values",1.01
same,normalized growth,"locus YMR205C, strain PFK2, hits give low values",1.03
same,normalized growth,"locus YMR231W, strain pep5, hits give low values",1.01
same,normalized growth,"locus YNL071W, strain lat1, hits give low values",1
same,normalized growth,"locus YNL183C, strain NPR1, hits give low values",1.02
same,normalized growth,"locus YNL209W, strain ssb2, hits give low values",1
same,normalized growth,"locus YNL248C, strain rpa49, hits give low values",1.01
same,normalized growth,"locus YNL322C, strain KRE1 (second series), hits give low values",1.01
same,normalized growth,"locus YNR049C, strain mso1, hits give low values",0.997
same,normalized growth,"locus YOR001W, strain rrp6, hits give low values",1.02
same,normalized growth,"locus YOR070C, strain gyp1, hits give low values",1
same,normalized growth,"locus YOR080W, strain dia2, hits give low values",1.01
same,normalized growth,"locus YOR083W, strain WHI5, hits give low values",0.996
same,normalized growth,"locus YOR106W, strain vam3, hits give low values",1.03
same,normalized growth,"locus YOR231W, strain MKK1, hits give low values",1.09
same,normalized growth,"locus YOR265W, strain rbl2, hits give low values",1.01
same,normalized growth,"locus YOR270C, strain vph1, hits give low values",1.27 [resistant] (active)
same,normalized growth,"locus YOR290C, strain snf2, hits give low values",1.01
same,normalized growth,"locus YPL051W, strain arl3, hits give low values",0.994
same,normalized growth,"locus YPL078C, strain atp4, hits give low values",1.03
same,normalized growth,"locus YPL106C, strain sse1, hits give low values",1.01
same,normalized growth,"locus YPL240C, strain hsp82, hits give low values",1.01
same,normalized growth,"locus YPL256C, strain CLN2, hits give low values",1.16
